# In all, about 5,500 compounds went through this assay and about 2,000 (36%) were called active. Inconclusive results (about 18%) are left out. The list shows a part of the results. Values without a mark were called inactive. Rule as the data show it: active = normalized growth mostly below about 0.91 (no sharp cut-off); inconclusive = no clear call, values can overlap the other calls; inactive = mostly above about 0.92.
# Test: chemical genetic growth profiling, strain panel (AID 1159580);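 also: tested at 20 µM; growth read once vehicle control cultures reached saturation at 30 °C; 1 = growth at the plate median or of vehicle wells; lower values mean less growth of the strain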
# Conditions: S. cerevisiae deletion strains, growth OD
# [1] = locus YAL013W, strain DEP1, hits give low values
# [2] = locus YBR229C, strain ROT2, hits give low values
# [3] = locus YCL061C, strain MRC1, hits give low values
# [4] = locus YDL101C, strain DUN1, hits give low values
# [5] = locus YDR150W, strain NUM1, hits give low values
# [6] = locus YEL061C, strain CIN8, hits give low values
# [7] = locus YGR078C, strain PAC10, hits give low values
# [8] = locus YHR030C, strain SLT2, hits give low values
# [9] = locus YHR087W, strain rtc3, hits give low values
# [10] = locus YJL187C, strain SWE1, hits give low values
# [11] = locus YJR043C, strain POL32, hits give low values
# [12] = locus YJR075W, strain HOC1, hits give low values
# [13] = locus YLR039C, strain RIC1, hits give low values
# [14] = locus YLR058C, strain SHM2 (second series), hits give low values
# [15] = locus YLR085C, strain ARP6, hits give low values
# [16] = locus YLR262C, strain YPT6, hits give low values
# [17] = locus YML094W, strain GIM5, hits give low values
# [18] = locus YMR219W, strain ESC1, hits give low values
# [19] = locus YMR263W, strain SAP30, hits give low values
# [20] = locus YMR307W, strain GAS1, hits give low values
# [21] = locus YNL153C, strain GIM3, hits give low values
# [22] = locus YNL298W, strain CLA4 (second series), hits give low values
# [23] = locus YNL322C, strain KRE1, hits give low values
# [24] = locus YNR030W, strain Alg12, hits give low values
# [25] = locus YOL006C, strain TOP1, hits give low values
# [26] = locus YPL055C, strain LGE1, hits give low values
# [27] = locus YPL241C, strain CIN2, hits give low values
# [28] = locus YPR135W, strain CTF4, hits give low values
# [29] = locus YKL190W, strain CNB1, hits give low values
structure (smiles),measurement,setting,value
Cc1ccc2cc(C)c(C)cc2c1,normalized growth,[1],0.994
same,normalized growth,[2],0.991
same,normalized growth,[3],0.992
same,normalized growth,[4],1.02
same,normalized growth,[5],1.05
same,normalized growth,[6],1
same,normalized growth,[7],0.99
same,normalized growth,[8],0.729
same,normalized growth,[9],1.01
same,normalized growth,[10],0.993
same,normalized growth,[11],0.989
same,normalized growth,[12],0.961
same,normalized growth,[13],0.897
same,normalized growth,[14],0.992
same,normalized growth,[15],0.949
same,normalized growth,[16],0.831
same,normalized growth,[17],1
same,normalized growth,[18],1.01
same,normalized growth,[19],1
same,normalized growth,[20],0.742
same,normalized growth,[21],0.952
same,normalized growth,[22],0.957
same,normalized growth,[23],0.985
same,normalized growth,[24],0.958
same,normalized growth,[25],0.902
same,normalized growth,[26],1.02
same,normalized growth,[27],0.995
same,normalized growth,[28],0.899
Cc1ccc(Oc2ccc(C)cc2)cc1,normalized growth,[1],0.993
same,normalized growth,[2],0.999
same,normalized growth,[4],1.01
same,normalized growth,[5],0.999
same,normalized growth,[6],0.976
same,normalized growth,[7],1
same,normalized growth,[8],0.663 (active)
same,normalized growth,[9],1.03
same,normalized growth,[10],0.993
same,normalized growth,[11],0.992
same,normalized growth,[12],1.01
same,normalized growth,[29],1
same,normalized growth,[13],0.897
same,normalized growth,[14],0.991
same,normalized growth,[15],0.864
same,normalized growth,[16],0.889
same,normalized growth,[17],1.06
same,normalized growth,[18],1
same,normalized growth,[19],0.969
same,normalized growth,"locus YNL128W, strain TEP1, hits give low values",0.995
same,normalized growth,[21],0.999
same,normalized growth,[22],0.96
same,normalized growth,[23],0.993
same,normalized growth,[24],0.962
same,normalized growth,[26],1.02
same,normalized growth,[27],0.936
same,normalized growth,[28],0.912
CC(C)(N=NC(C)(C)C(=N)N)C(=N)N,normalized growth,"locus YAL021C, strain ccr4, hits give low values",0.995
same,normalized growth,"locus YAL026C, strain drs2, hits give low values",1.05
same,normalized growth,"locus YAL030W, strain snc1, hits give low values",1.02
same,normalized growth,"locus YBL061C, strain skt5, hits give low values",1.02
same,normalized growth,"locus YBR009C, strain hhf1, hits give low values",1.07
same,normalized growth,"locus YBR023C, strain chs3, hits give low values",1.02
same,normalized growth,"locus YBR171W, strain sec66, hits give low values",1.03
same,normalized growth,"locus YBR231C, strain swc5, hits give low values",1.04
same,normalized growth,"locus YBR279W, strain paf1, hits give low values",1.03
same,normalized growth,"locus YCL011C, strain gbp2, hits give low values",1.03
same,normalized growth,"locus YCL016C, strain dcc1, hits give low values",1.03
same,normalized growth,[3],1.03
same,normalized growth,"locus YCL069W, strain vba3, hits give low values",1.02
same,normalized growth,"locus YCR088W, strain abp1, hits give low values",1.02
same,normalized growth,"locus YDL005C, strain med2, hits give low values",1.03
same,normalized growth,"locus YDL040C, strain nat1, hits give low values",1.02
same,normalized growth,"locus YDR001C, strain nth1, hits give low values",1.02
same,normalized growth,"locus YDR069C, strain doa4, hits give low values",1.03
same,normalized growth,"locus YDR137W, strain rgp1, hits give low values",0.998
same,normalized growth,"locus YDR159W, strain sac3, hits give low values",1.05
same,normalized growth,"locus YDR195W, strain ref2",1
same,normalized growth,"locus YDR297W, strain sur2, hits give low values",1.02
same,normalized growth,"locus YDR334W, strain swr1, hits give low values",1.03
same,normalized growth,"locus YDR335W, strain msn5, hits give low values",1.02
same,normalized growth,"locus YDR392W, strain spt3, hits give low values",0.98
same,normalized growth,"locus YEL003W, strain gim4, hits give low values",1.03
same,normalized growth,"locus YEL037C, strain rad23, hits give low values",1.02
same,normalized growth,"locus YEL061C, strain CIN8 (second series), hits give low values",1.02
same,normalized growth,"locus YER015W, strain faa2, hits give low values",1.03
same,normalized growth,"locus YER016W, strain bim1, hits give low values",1.04
same,normalized growth,"locus YER111C, strain swi4, hits give low values",1.03
same,normalized growth,"locus YER155C, strain BEM2 (second series), hits give low values",1.03
same,normalized growth,"locus YFR010W, strain ubp6, hits give low values",1.03
same,normalized growth,"locus YGL167C, strain pmr1, hits give low values",1.03
same,normalized growth,"locus YGL173C, strain kem1, hits give low values",1.05
same,normalized growth,"locus YGL227W, strain vid30, hits give low values",1.02
same,normalized growth,"locus YGL240W, strain doc1, hits give low values",1.04
same,normalized growth,"locus YGL253W, strain hxk2, hits give low values",1.01
same,normalized growth,"locus YHR013C, strain ard1, hits give low values",1.05
same,normalized growth,"locus YHR027C, strain rpn1, hits give low values",1.03
same,normalized growth,[8],0.971
same,normalized growth,"locus YHR079C, strain IRE1, hits give low values",0.971
same,normalized growth,"locus YHR142W, strain chs7, hits give low values",0.965
same,normalized growth,"locus YJL092W, strain hpr5, hits give low values",1.03
same,normalized growth,"locus YJL095W, strain BCK1 (second series), hits give low values",1.02
same,normalized growth,"locus YJL095W, strain BCK1, hits give low values",0.969
same,normalized growth,"locus YJL115W, strain asf1, hits give low values",1.02
same,normalized growth,"locus YJL129C, strain trk1, hits give low values",1.03
same,normalized growth,"locus YJL154C, strain vps35, hits give low values",1.02
same,normalized growth,"locus YJL164C, strain tpk1, hits give low values",1.02
same,normalized growth,"locus YJL166W, strain qcr8, hits give low values",1.01
same,normalized growth,[10],1.02
same,normalized growth,"locus YJR066W, strain TOR1, hits give low values",0.896
same,normalized growth,"locus YKL160W, strain elf1, hits give low values",0.99
same,normalized growth,"locus YKR026C, strain gcn3, hits give low values",1.02
same,normalized growth,"locus YKR091W, strain srl3, hits give low values",1.02
same,normalized growth,"locus YLL001W, strain dnm1, hits give low values",1.03
same,normalized growth,"locus YLL026W, hits give low values",1.02
same,normalized growth,"locus YLL041C, strain sdh2, hits give low values",1.02
same,normalized growth,"locus YLR027C, strain aat2, hits give low values",1.03
same,normalized growth,"locus YLR113W, strain HOG1, hits give low values",0.985
same,normalized growth,"locus YLR221C, strain rsa3, hits give low values",1.02
same,normalized growth,"locus YLR258W, strain gsy2, hits give low values",1.04
same,normalized growth,"locus YLR262C, strain YPT6 (second series), hits give low values",1.03
same,normalized growth,"locus YLR320W, strain mms22, hits give low values",1.07
same,normalized growth,"locus YLR342W, strain FKS1, hits give low values",1.03
same,normalized growth,"locus YLR357W, strain rsc2, hits give low values",1.06
same,normalized growth,"locus YLR370C, strain arc18, hits give low values",1.03
same,normalized growth,"locus YLR384C, strain iki3, hits give low values",1.02
same,normalized growth,"locus YML120C, strain ndi1, hits give low values",1.04
same,normalized growth,"locus YMR058W, strain fet3, hits give low values",1.03
same,normalized growth,"locus YMR125W, strain sto1, hits give low values",1.04
same,normalized growth,"locus YMR129W, hits give low values",1.01
same,normalized growth,"locus YMR205C, strain PFK2, hits give low values",1.08
same,normalized growth,"locus YMR231W, strain pep5, hits give low values",1.02
same,normalized growth,"locus YNL071W, strain lat1, hits give low values",1.02
same,normalized growth,"locus YNL183C, strain NPR1, hits give low values",0.906
same,normalized growth,"locus YNL209W, strain ssb2, hits give low values",1.03
same,normalized growth,"locus YNL248C, strain rpa49, hits give low values",0.99
same,normalized growth,"locus YNL322C, strain KRE1 (second series), hits give low values",1.01
same,normalized growth,"locus YNR049C, strain mso1, hits give low values",1.02
same,normalized growth,"locus YOR001W, strain rrp6, hits give low values",1.02
same,normalized growth,"locus YOR070C, strain gyp1, hits give low values",1.04
same,normalized growth,"locus YOR080W, strain dia2, hits give low values",1.03
same,normalized growth,"locus YOR083W, strain WHI5, hits give low values",0.988
same,normalized growth,"locus YOR106W, strain vam3, hits give low values",0.886
same,normalized growth,"locus YOR231W, strain MKK1, hits give low values",0.976
same,normalized growth,"locus YOR265W, strain rbl2, hits give low values",1.02
same,normalized growth,"locus YOR270C, strain vph1, hits give low values",1.02
same,normalized growth,"locus YOR290C, strain snf2, hits give low values",1
same,normalized growth,"locus YPL051W, strain arl3, hits give low values",1.01
same,normalized growth,"locus YPL078C, strain atp4, hits give low values",0.983
same,normalized growth,"locus YPL106C, strain sse1, hits give low values",1.05
same,normalized growth,"locus YPL240C, strain hsp82, hits give low values",1.01
same,normalized growth,"locus YPL256C, strain CLN2, hits give low values",0.979
C[C@H]1OC[C@@H](C[N+](C)(C)C)O1,normalized growth,"locus YAL040C, strain CLN3, hits give low values",1.01
same,normalized growth,"locus YCL061C, strain MRC1 (second series), hits give low values",1.01
same,normalized growth,[5],1
same,normalized growth,"locus YDR363W, strain ESC2, hits give low values",1.02
same,normalized growth,"locus YER002W, strain NOP16, hits give low values",1.04
same,normalized growth,[20],1
same,normalized growth,[21],1.02
same,normalized growth,"locus YNL175C, strain NOP13, hits give low values",1.02
same,normalized growth,"locus YNL197C, strain WHI3, hits give low values",1
same,normalized growth,"locus YNL224C, strain SQS1, hits give low values",1.02
same,normalized growth,[23],1.02
same,normalized growth,"locus YOR083W, strain WHI5 (second series), hits give low values",1.03
same,normalized growth,[26],1.05
CC(SCc1ccccc1)C(=O)O (configuration not stated),normalized growth,[1],0.971
same,normalized growth,[2],0.965
same,normalized growth,[3],0.997
same,normalized growth,[4],1
same,normalized growth,"locus YDL134C, strain PPH21, hits give low values",1
same,normalized growth,[5],0.91
same,normalized growth,[6],1.04
same,normalized growth,[7],0.994
same,normalized growth,[8],0.992
same,normalized growth,[9],0.978
same,normalized growth,[10],0.986
same,normalized growth,[11],0.981
same,normalized growth,[12],0.965
same,normalized growth,[29],1
same,normalized growth,[13],1.02
same,normalized growth,[14],0.988
same,normalized growth,[15],1.01
same,normalized growth,[16],1.02
same,normalized growth,[17],1.02
same,normalized growth,[18],0.979
same,normalized growth,[19],0.984
same,normalized growth,[21],0.981
same,normalized growth,[22],1.04
same,normalized growth,[23],0.991
same,normalized growth,[24],1
same,normalized growth,[25],1.02
same,normalized growth,[26],0.856
same,normalized growth,[27],1
same,normalized growth,[28],0.976

# Reference: PubChem BioAssay AID1159580 (chemical genetic matrix, 2015)
